Assay in all cases: NCI-60 one-dose screen, 48 h (100 = growth as untreated, 0 = no growth, -100 = all killed)
Common to all, as to settings: 10 µM

Assay [1] deals with DU-145 prostate.
Assay [2] has as its system K-562 leukemia.
Assay [3] has as its system MALME-3M melanoma.
The subject of assay [4] is MDA-MB-231 breast.
Assay [5] has as its system RXF 393 renal.
Assay [6] deals with SF-268 CNS.
Assay [7] concerns SF-295 CNS.
Assay [8] has as its system SF-539 CNS.
The test system of assay [9] is UACC-257 melanoma.
Assay [10] concerns M14 melanoma.
The subject of assay [11] is HCT-15 colon.
The subject of assay [12] is HT29 colon.
The test system of assay [13] is SNB-75 CNS.
The subject of assay [14] is SNB-19 CNS.
Assay [15] relates to U251 CNS.
For assay [16], the system named is PC-3 prostate.
In assay [17] the test system is SK-MEL-5 melanoma.
The subject of assay [18] is UACC-62 melanoma.
In assay [19] the test system is LOX IMVI melanoma.
The test system of assay [20] is SK-MEL-28 melanoma.

About 83,000 compounds went through this panel and 20% of them were active in at least one assay; those are over-represented in the sample as a whole.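 Negative percent growth values reflect cell death: -40 means 40% of the cells present at the start died, and -100 means all died.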 Values without a mark were called inactive. Activity calls are given as the source filed them. Rule for the calls: active = growth percent below 10; inactive = the rest.

Take `CCOC(=O)c1cc(C(=O)c2cc(OC)cc(OC)c2)n2nc(C)ccc12`: the growth is 21.9% in assay [1]; 10.3% in assay [2]; 74.3% in assay [3]; 52.6% in [4]; 13.6% in assay [5]; 62.4% in assay [6]. For the same compound, the growth in [7] was 23.9%; in assay [8], 3.84% (active); in assay [9], 59.5%; in [10], 11.4%; in [11], 32.2%; in [12], 3.72% (active). Further, the growth in assay [13] was 18%; in [14] it was 39.4%; in [15], 23.1%; in [16], 25%; in assay [17] it was 30.6%; in [18] it was 46.7%. Besides, the figures for the growth in assay [19] and in [20] were 48.7% and 78.7%, respectively.
For the compound `O=C(N/N=C/c1ccc(Cl)cc1)c1ccc(Cc2n[nH]c(=O)c3cccnc23)cc1`, the growth in [1] was 112%; in [2], 106%; in [3] it was 93.2%; in assay [4], 102%; in [5] it was 91.2%; in [6], 98.6%. The growth in assay [7] was 101%; in assay [8], 89.7%; in [9], 97.1%; in assay [10], 99.6%; in assay [11], 97.1%; in assay [12], 99.3%. Also, the growth in assay [13] is 84.5%; in [14], 89%; in assay [15] it was 103%; in [16], 95.4%; in [17], 100%; in [18], 94.2%. The growth is 100% in [19] and 104% in [20].
For `O=S(=O)(O)c1cccc(Nc2ccc3ccccc3c2)c1`, the growth is 109% in [1]; 98.7% in [2]; 88.1% in [3]; 90.1% in [4]; 107% in [5]; 95.8% in assay [6]. For the same compound, the growth in assay [7] is 104%; in assay [8], 102%; in [9] it was 89.7%; in assay [10] it was 92.7%; in assay [11], 110%; in assay [12], 99%. Besides, the growth was 78.2% in assay [13]; 96.3% in [14]; 95.5% in assay [15]; 79% in assay [16]; 99% in [17]; 88.1% in assay [18]. The growth in assay [19] is 93.4%; in assay [20] it was 108%.
As to `O=C(NCCNC(=O)c1ccc(F)cc1)Nc1ccc(-n2cc(-c3ccncc3)c(-c3ccc(Cl)c(O)c3)n2)cc1`, the growth in assay [1] was 2.26% (active); in assay [2], 6.23% (active); in assay [3] it was 3.35% (active); in [4], -29.1% (active); in assay [5], 3.36% (active); in [6], 5.76% (active). In addition, the growth was -59.1% (active) in [7]; -37.7% (active) in [8]; 24.1% in assay [9]; -44.4% (active) in assay [10]; 19.5% in assay [11]; -45.3% (active) in [12]. The growth was 18.7% in [13]; 22.7% in assay [14]; -19.9% (active) in assay [15]; -5.9% (active) in [16]; -84.9% (active) in assay [17]; 7.05% (active) in [18]. For the same compound, the growth in assay [19] is -3.97% (active); in assay [20], 18.4%.
For the compound `COc1cc(/C=C/c2cc(/C=C/c3ccc(O)c(OC)c3)n(C(=O)Nc3ccccc3Cl)n2)ccc1O`, the growth in assay [1] was 1.28% (active); in [2], 2.27% (active); in assay [3], 8.27% (active); in assay [4], 17.7%; in assay [5] it was -50.3% (active); in [6], -6.38% (active). In addition, the growth was 2.83% (active) in assay [7]; 4.06% (active) in assay [8]; 1.28% (active) in assay [9]; 0.265% (active) in [10]; 15% in assay [11]; -35% (active) in assay [12]. Moreover, the growth in assay [13] was -4.71% (active); in assay [14] it was 15.5%; in [15], 2.33% (active); in assay [16], 6.54% (active); in [17], -23.8% (active); in assay [18], 1.04% (active). The growth was 1.22% (active) in [19] and 12.1% in [20].
Consider `CCCC1(CN2c3ccccc3Sc3ccc(Cl)cc32)CCN(CC)C1` (stereo not given), for which the growth in assay [1] is -32.3% (active); in assay [2] it was -61.9% (active); in assay [3] it was -61.5% (active); in assay [4], -28.4% (active); in assay [5], -33.7% (active); in assay [6] it was 25.9%. Further, the growth in [7] was -89.4% (active); in assay [8], -7.27% (active); in assay [9], 4.91% (active); in assay [10] it was -93.2% (active); in assay [11], 3.6% (active); in assay [12], -68% (active). The growth in assay [13] was 1.99% (active); in assay [14] it was -36.3% (active); in assay [15], -92% (active); in assay [16], 5.75% (active); in [17], -95.9% (active); in assay [18], -21.4% (active). Also, the growth was -100% (active) in assay [19] and -67.8% (active) in assay [20].
With `Oc1cccc(-c2nc3sccn3c2-c2ccncn2)c1`, the growth in [1] was 106%; in [2] it was 90%; in assay [3], -8.47% (active); in assay [4], 81.4%; in [5], 67.3%; in assay [6] it was 106%. The growth is 101% in [7]; 98.8% in [8]; 31% in [9]; 19.4% in assay [10]; 93.2% in [11]; 54.8% in assay [12]. Moreover, the growth was 39.4% in [13]; 111% in assay [14]; 114% in assay [15]; 84.6% in assay [16]; 90.6% in assay [17]; 14.5% in [18]. Also, the values for the growth in assay [19] and in assay [20] were 36.2% and 33.9%, respectively.
In the case of `CS(=O)(=O)c1nccc(-c2c(-c3cccc(OCCN4CCOCC4)c3)nc3sccn23)n1`, the growth in assay [1] was 91.9%; in assay [2], 91.5%; in [3], 105%; in assay [4], 67.9%; in [5], 89.2%; in [6], 107%. Besides, the growth in assay [7] is 104%; in [8] it was 81.3%; in assay [9], 110%; in assay [10], 113%; in assay [11], 81.8%; in assay [12], 66.9%. Further, the growth in assay [13] was 75.9%; in assay [14] it was 82.5%; in assay [15] it was 86.6%; in assay [16] it was 77.9%; in assay [17], 84.5%; in assay [18], 89.1%. The growth was 91.3% in [19] and 99.3% in [20].

Values taken from PubChem BioAssay (NCI).
